Compound activity deposited in PubChem BioAssay by several laboratories.
RmlCD inh mix – RmlC/RmlD inhibition, mixture screen; hit rate 0.39% among 110,000; AID 1532; RmlC/RmlD coupled enzyme inhibition, 384-well mixture HTS; inhibition, % at 5.5 µM; in the data active means inhibition above about 30%, passing the limit was not always enough
HIV RNase H inh – inhibitors of HIV-1 reverse transcriptase RNase H. hit rate 1.9% among 65,000. inhibition, % at 10 µM. AID 565. RT-RNase H RNA/DNA duplex cleavage, fluorescence; in the data active means inhibition above about 50%
RmlCD artifact – shows fluorescent artifact in RmlC/RmlD assay, dose-response counter-screen; hit rate 96% among 360; RmlC/RmlD assay fluorescence artifact counter-screen; shares compounds with RmlCD inh mix; AID 1696; calls only; call rule not given here;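 further: compound alone with no enzyme and no substrates present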
Hits are given with their value. The full list was thinned out, with hits kept by preference.

Results for Cn1c(NN)nc2sc3c(c2c1=O)CC(C)(C)OC3 ?
RmlCD inh mix: inactive

Results for O=C(COc1ccc(S(=O)(=O)N2CCOCC2)cc1)Nc1ccccc1C(F)(F)F ?
RmlCD inh mix: inactive

How did COC(=O)c1ccc(-c2cc(C(=O)O)c3cc4c(cc3n2)OCCO4)cc1 do in these assays?
RmlCD inh mix: 48; HIV RNase H inh: inactive; RmlCD artifact: active

Results for CC(C)(C)OC(=O)N1CCN(C(=O)OCC2c3ccccc3-c3ccccc32)CC1C(=O)O (configuration not stated) ?
RmlCD inh mix: inactive

What do the screens show for `CN(C)C(=O)COC(=O)c1cc(Cl)cc(Cl)c1N`?
RmlCD inh mix: 36; RmlCD artifact: active

How did CC1CCN=C(N)S1 (configuration not stated) do in these assays?
RmlCD inh mix: inactive

Results for Cc1c(C)c2cc(Cl)c(OCc3nn[nH]n3)cc2oc1=O ?
RmlCD inh mix: inactive; HIV RNase H inh: inactive

What do the screens show for `CCOC(=O)n1c(=O)n(Cc2ccc(Cl)c(Cl)c2)c2ccccc21`?
RmlCD inh mix: inactive

How did COc1ccc(/C=N/c2oc(-c3ccccc3)cc2C#N)cc1 do in these assays?
RmlCD inh mix: inactive

Results for O=c1oc2c(CN3CCOCC3)c(O)ccc2c2c1CCCC2 ?
RmlCD inh mix: 147; HIV RNase H inh: inactive; RmlCD artifact: active

How did O=C(CSCc1cccc(Br)c1)N1CCOCC1 do in these assays?
RmlCD inh mix: inactive; HIV RNase H inh: inactive

What do the screens show for `CN(C(=O)Nc1ccc(Cl)cc1Cl)[C@H]1c2cc(Br)ccc2OC[C@H]1CO`?
RmlCD inh mix: inactive

How did C=CCN1C(=O)CSc2ccc(C(=O)NCCC3=CCCCC3)cc21 do in these assays?
RmlCD inh mix: inactive

How did COc1ccc2oc(=O)c(C(=O)n3ccc(C)n3)cc2c1 do in these assays?
RmlCD inh mix: 111; RmlCD artifact: active

What do the screens show for `CC(=O)c1cc2c(O)c(O)ccc2o1`?
RmlCD inh mix: inactive; HIV RNase H inh: inactive

Results for CCOC(=O)c1cc(C(=O)OCC)c2ccccn2c1=O ?
RmlCD inh mix: 71; RmlCD artifact: active

How did COc1ccc(OC)c(S(=O)(=O)NCc2ccccc2)c1 do in these assays?
RmlCD inh mix: inactive; HIV RNase H inh: inactive

What do the screens show for `CCOC(=O)c1cc2sc(C)cc2n1CC(=O)Nc1cccc(C)c1C`?
RmlCD inh mix: inactive; HIV RNase H inh: inactive

How did COc1ccc2cc(-c3nc4ccccc4n3C)c(=O)oc2c1 do in these assays?
RmlCD inh mix: 31; RmlCD artifact: active

What do the screens show for `O=C(CSC1=NCCS1)Nc1ccc(S(=O)(=O)NC2CCCCC2)cc1`?
RmlCD inh mix: inactive

Results for O=C(CN1CCCC1)Nc1ccc(-c2nc3cc(NC(=O)CN4CCCC4)ccc3o2)cc1 ?
RmlCD inh mix: 46; HIV RNase H inh: inactive; RmlCD artifact: active

Results for COc1ccc(-c2ccc(SCC(=O)N3CCOCC3)nn2)cc1OC ?
RmlCD inh mix: inactive; HIV RNase H inh: inactive

What do the screens show for `Cc1cc(C)c(S(=O)(=O)NNC(=O)C2CCN(Cc3ccccc3)CC2)c(C)c1`?
RmlCD inh mix: inactive

How did Cc1cccc(CSc2nnc(-c3ccccn3)n2N)c1 do in these assays?
RmlCD inh mix: inactive; HIV RNase H inh: 52

How did COc1ccc(C)cc1NC(=O)CN1CCN(C/C=C/c2ccccc2)CC1 do in these assays?
RmlCD inh mix: inactive

How did COc1cc(/C=N/n2nnnc2N)ccc1O do in these assays?
RmlCD inh mix: inactive; HIV RNase H inh: inactive

Results for O=C(NCCN1CCOCC1)c1ccc(F)cc1 ?
RmlCD inh mix: inactive

Results for CCCCN1C2CCCC1CC(NC(=O)C1CCCCC1)C2 (configuration not stated) ?
RmlCD inh mix: inactive

Results for Cc1ccc(-c2nc3cc(N)ccc3o2)cc1 ?
HIV RNase H inh: inactive

Results for CC(/C=C/c1ccco1)=N/NC(=O)Cc1cccs1 ?
RmlCD inh mix: inactive

Results for CCc1c(C)c2ccc(O)c(CN(C)C)c2oc1=O ?
RmlCD inh mix: 131; HIV RNase H inh: inactive; RmlCD artifact: active

How did Fc1ccc(Cn2ccc(-c3cnc(-c4ccccc4)s3)n2)cc1 do in these assays?
RmlCD inh mix: inactive

Results for COc1ccccc1N=c1oc2cc(O)ccc2cc1C(N)=O ?
RmlCD inh mix: 40; HIV RNase H inh: inactive; RmlCD artifact: active

How did C=Cc1c(C)c2cc3[nH]c(cc4nc(cc5nc(cc1[nH]2)C(C)=C5CCC(=O)O)C(CCC(=O)O)=C4C)c(C)c3C=C do in these assays?
RmlCD inh mix: 42.9

What do the screens show for `COc1ccc(-c2nnc3sc(C4CCCCC4)nn23)cc1OC`?
RmlCD inh mix: inactive; HIV RNase H inh: inactive

What do the screens show for `CCCCn1c2nc3ccccc3nc2c2c(=N)oc(C)nc21`?
HIV RNase H inh: inactive

Results for CC(C)CSc1nc2c(c(=O)[nH]c(=O)n2C)n1CCc1ccccc1 ?
RmlCD inh mix: inactive; HIV RNase H inh: inactive

What do the screens show for `O=C(CSc1ncc(-c2ccccc2)n1C1CCCC1)N1CCc2ccccc21`?
RmlCD inh mix: inactive

How did COC(=O)C1=CNC=C(C(=O)OC)C1c1ccc(Cl)cc1 do in these assays?
RmlCD inh mix: inactive; HIV RNase H inh: inactive

What do the screens show for `CC(C)C(=O)Nc1cccc2nsnc12`?
RmlCD inh mix: inactive; HIV RNase H inh: inactive

How did O=C1CCCC(=O)C1=Cc1c[nH]c2ccccc12 do in these assays?
RmlCD inh mix: inactive

Results for CN(C(=O)c1cccc(C#N)c1)c1nnc(C2CCOC2)s1 (configuration not stated) ?
RmlCD inh mix: inactive; HIV RNase H inh: inactive

What do the screens show for `CCc1cc(=O)oc2c(C)c(O)c(CN(C)C)cc12`?
RmlCD inh mix: 82; HIV RNase H inh: inactive; RmlCD artifact: active

Results for COc1ccc(CCn2c(C)cc(C(=O)CSc3nnnn3-c3ccccc3)c2C)cc1 ?
RmlCD inh mix: inactive

Results for Cc1cc(=O)oc2cc(O)ccc12 ?
RmlCD inh mix: 84; RmlCD artifact: active

What do the screens show for `CC(=O)Oc1ccc2c(=O)c(-c3ccccc3)c(C)oc2c1`?
RmlCD inh mix: 80; RmlCD artifact: active

How did CC(=O)Oc1ccc2c(C)cc(=O)[nH]c2c1 do in these assays?
RmlCD inh mix: 64; HIV RNase H inh: inactive; RmlCD artifact: active

How did CC(C)CC(NC(=O)OC(C)(C)C)c1cn([C@@H](Cc2ccc(O)cc2)C(=O)N2CCN(C(=O)OC(C)(C)C)CC2)nn1 (some centres not stated) do in these assays?
RmlCD inh mix: inactive

What do the screens show for `CC(C)C[C@H](N)c1cn([C@@H](CCCCN)C(=O)N2CCNCC2)nn1`?
RmlCD inh mix: inactive

Results for CC(CNC(=O)C1CCCCC1C(=O)O)c1ccccc1 (configuration not stated) ?
RmlCD inh mix: inactive

What do the screens show for `CC(C)c1ccc(-c2c(C#N)c(N)nc(SCC(=O)N3CCCCC3)c2C#N)cc1`?
RmlCD inh mix: inactive

Results for CCn1c(Sc2ccc(N)cc2Cl)nc2ccccc21 ?
RmlCD inh mix: inactive; HIV RNase H inh: inactive

Results for COc1ccc(C(C)=O)cc1CSc1nnc(-c2ccc(Cl)cc2)n1-c1ccccc1 ?
RmlCD inh mix: inactive
